From PubChem BioAssay AID1220 (Sanford-Burnham Center for Chemical Genomics, 2008)
Hit rate of the full screen: of about 190,000 compounds, about 1,300 (0.68%) were called active. The full list was thinned out, with actives kept by preference. Values without a mark were called inactive. Rule as the data show it: active = inhibition above about 50%; inactive = the rest.

molecular target: Mannose-6-phosphate isomerase (Homo sapiens) (UniProt P34949); assay: MPI inhibition at elevated mannose 6-phosphate – biochemical, fluorescence intensity, high mannose 6-phosphate, primary screen (AID 1220); conditions: recombinant PMI enzyme, coupled fluorescence intensity; at 20 µM; hits give high values
Sequence (P34949 whole entry, looked up): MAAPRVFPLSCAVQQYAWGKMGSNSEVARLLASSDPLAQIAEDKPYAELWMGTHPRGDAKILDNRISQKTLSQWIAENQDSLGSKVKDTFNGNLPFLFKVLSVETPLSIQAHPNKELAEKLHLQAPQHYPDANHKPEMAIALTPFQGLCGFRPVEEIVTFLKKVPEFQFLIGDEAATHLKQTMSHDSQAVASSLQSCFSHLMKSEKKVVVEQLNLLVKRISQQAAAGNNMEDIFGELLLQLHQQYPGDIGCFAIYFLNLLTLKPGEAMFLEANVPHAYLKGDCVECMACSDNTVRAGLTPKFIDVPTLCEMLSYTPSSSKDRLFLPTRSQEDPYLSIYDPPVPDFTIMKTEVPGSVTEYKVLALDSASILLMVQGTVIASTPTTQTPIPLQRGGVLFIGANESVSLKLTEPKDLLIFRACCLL

Compound	inhibition
COC(=O)Cc1sc(-c2ccccn2)nc1-c1ccccc1	21.2%
CC(=O)c1c(C(C)=O)c(C)n(-c2cccc3cccnc23)c1C	-2.3%
CCN(CC(=O)NC1CCS(=O)(=O)C1)C(=O)/C=C/c1cccs1 (configuration not stated)	-0.6%
COc1cc(NC(=S)Nc2cccc(C)n2)cc(OC)c1OC	-3.5%
CCOC(=O)CC1C(=O)NCCN1S(=O)(=O)c1ccccc1 (configuration not stated)	-2.9%
CC(=O)N1CCN=C1SCc1ccc(C)cc1	5.8%
O=S(=O)(Cc1ccccc1Cl)N1CCCC1	8.9%
CC(C)C(c1nnnn1C1CCCCC1)N1CCCc2ccccc21 (configuration not stated)	8.3%
CCOC(=O)c1c(C)oc2c1C(=O)c1ccccc1C2=O	-16.2%
S=C(Nc1ccc2nccnc2c1)N1CCCC1	35.6%
CCOC(=O)c1cnc(SC2CC(=O)N(c3ccc(C)cc3)C2=O)nc1N (configuration not stated)	-5.1%
CCOC(=O)c1c(C)[n+]([O-])c2ccc3c(non3O)c12	10.7%
Cc1occc1-c1nnc(SCC(=O)N2CCOCC2)n1CC(C)C	6.1%
COc1ccc(C(=O)/C=C2\NCC3c4ccccc4CCN3C2=O)cc1 (configuration not stated)	-140%
N#CC1(C#N)CC(C=O)=C(N)C1(C#N)CC(=O)c1ccc(F)cc1 (configuration not stated)	52.8% (active)
O=C(COC(=O)c1ccncc1)Nc1cccc(Cl)c1	23.4%
CCOc1cc(NC(=O)C2CCCO2)c(OCC)cc1NC(C)=O (configuration not stated)	6.8%
CCOC(=O)c1nn(-c2ccccc2)c(C(=O)OCC)c1N	10.9%
O=C(O)C1C2CCC(O2)C1C(=O)Nc1ccc(O)cc1 (configuration not stated)	54.4% (active)
CCCCCC(=O)NC(CC(=O)OC)c1ccc2c(c1)OCO2 (configuration not stated)	2.2%
Cc1cccc(C)c1NC(=O)C1=C(O)c2sccc2N(C)S1(=O)=O	2.2%

Compound	inhibition
COc1ccc2nc3ccccc3nc2c1NC(=O)c1ccc(Cl)cc1	23%
COc1ccc2nc(N3CCCC3)c(C#N)cc2c1	-5.8%
CN(C)/C=C/C(=O)c1cnc(-c2ccc(Cl)cc2)s1	0.9%
CCN1C(c2ccccc2)=C(c2ccccc2)S/C1=C/C=C1\SC(=S)N(C)C1=O	54.4% (active)
CS(=O)(=O)N1CCC(Oc2ccccc2C(=O)NC(C2CC2)C2CC2)CC1	2.8%
CC1(CC(=O)N/N=C/c2ccc(OCc3ccc(Cl)cc3Cl)cc2)OCCCO1	10.6%
Cc1c(Cl)sn(-c2ccc(Cl)cc2)c1=O	-4.6%
C/C(=C\C=C(C#N)C#N)c1cc(C#N)c(N)o1	70.9% (active)
CCN1C(=O)c2cccc3c(S(=O)(=O)NCc4ccco4)ccc1c23	63% (active)
Cc1ccccc1NC(=S)Nc1ccc2cn[nH]c2c1	61.3% (active)
CC1(C)CC(=O)CC(C2(O)C(=O)N(Cc3ccccc3)c3ccccc32)O1 (configuration not stated)	0.6%
C1CCCN(c2nc3nonc3nc2N2CCCCCC2)CC1	-3.2%
COc1ccc(C=O)cc1COc1ccccc1F	8.1%
COc1ccc(NC(=O)N2CCN(S(C)(=O)=O)CC2)cc1OC	14%
NC(=O)Cc1ccc(C(=O)c2ccccc2F)s1	-7%
Cc1cnc(C(=O)OCC(=O)N2CCN(C(=O)c3ccco3)CC2)cn1	6.1%
CN(C)S(=O)(=O)c1ccc(C(=O)Nc2cc(=O)n(C)c(=O)n2C)cc1	3.9%
CCCC(=O)Nc1ccc(C(N)=O)cc1	5.2%
COC(=O)c1cccc(NC(=S)N2CCOCC2)c1	52.1% (active)
CCOC(=O)/C(C#N)=C/c1ccc(OC)c(OC)c1	5%
CNC(=O)CN1C(=O)c2cccc3cccc1c23	-3.7%

Compound	inhibition
CCc1ccccc1OCCCCCNCCO	1.5%
Cc1ccc(NC(=O)c2ccc(Nc3c([N+](=O)[O-])cc([N+](=O)[O-])cc3[N+](=O)[O-])cc2)cc1	3.9%
COc1ccc(NC(=O)Nc2ccc(C(=O)N3CCOCC3)cc2)c(OC)c1	0.2%
Clc1ccc(-c2ccc(/C=N/Nc3cc(N4CCOCC4)nc(N4CCOCC4)n3)o2)cc1	54.5% (active)
CC(=O)N1C(=O)/C(=C2\SC(=S)N(NS(=O)(=O)c3ccc(C)cc3)C2=O)c2ccccc21	38.2%
CN1CCCN(C(=O)CNC(=O)Cc2ccccc2)CC1	4.9%
COc1ccc(N2CCC(CNC(=S)Nc3cccc(C)c3)C2)cc1 (configuration not stated)	50.4% (active)
CC(C)(C)NCC(O)COc1ccccc1C(C)(C)C (configuration not stated)	2.5%
CN(C)S(=O)(=O)c1cccc(NC(=S)Nc2cc(Cl)cc(Cl)c2)c1	-6.4%
COc1ccc(C(=O)O/N=C(/C)c2cccs2)cc1	-4.4%
Cc1nnc(C)c2c(C)n(-c3ccccc3N)c(C)c12	56.3% (active)
NC(=S)Nc1cccc2cc3ccccc3cc12	-9%
Cc1c(C(=O)Oc2cccc3cccnc23)cccc1[N+](=O)[O-]	36.1%
CCC(CC)COC(=O)C(C#N)c1nc2ccccc2nc1N1CCN(CC)CC1 (configuration not stated)	17.2%
COc1cc(/C=N/S(=O)(=O)CCc2ccccc2)ccc1O	14.1%
Nc1cc(Cl)nc(N/N=C/c2c(O)ccc3ccccc23)n1	13.3%
N/C(=N\OC(=O)c1cc(Cl)ccc1Cl)c1ccccn1	-10.6%
COc1ccc(OC)c(-c2nnc(NC(=O)C(C)Sc3nncn3C)s2)c1 (configuration not stated)	91.6% (active)
C=CCOn1c(C)c(C(C)=O)c2c3nonc3ccc21	49.2%
N#CC1=C(N)Oc2cc(O)ccc2C1c1ccccc1 (configuration not stated)	7.4%
